From PubChem BioAssay AID587 (National Center for Advancing Translational Sciences (NCATS), 2007)
About 35 (0.06%) of roughly 59,000 compounds were called active. Another 19% or so got no clear call; they are omitted. The sample holds actives, similar compounds and a random draw of the others, so the mix is not that of the screen. Rule as the data show it: active = max dye-equivalent concentration above about 10 nM; inconclusive = between about 1.1 nM and that limit; inactive = weaker than that.

Experiment: qHTS Assay for Spectroscopic Profiling in Texas Red Spectral Region
Conditions: Compound fluorescence, Texas Red channel, 547/618 nm
Description: NIH Molecular Libraries Screening Centers Network [MLSCN] NIH Chemical Genomics Center [NCGC] […] Occasionally, the artifactual effect may originate from the compound#s own spectral or other biophysical properties which generally tend to track its assay concentration. Pre-screening/profiling the library with respect to the compounds# spectral properties should help one exclude false positives early on. While the most informative fluorescent profiling data set is obtained by performing a full excitation and emission scan of each well by using a monochromator-based plate reader, such an approach is practical only on a very limited scale as scanning each well requires long time. An alternative approach, applied here, is to perform plate reader scans using selected excitation and emission wavelength pairs to generate a multidimensional relational database that correlates compound concentration and the respective relative fluorescence intensity at a given wavelength set. A standard curve of Texas Red (TR) present on each plate as six-point concentration series, was used to compute a normalized fluorescence response, termed dye-equivalent concentration, for each compound at each concentration.
NCGC Assay Protocol Summary: Buffer: 100 mM Tris buffer, pH 8.0 Dye standard plate: The wells in columns 1 through 4 of a Kalypsys polypropylene 1536-well compound plate were filled with standard solutions of fluorophore corresponding to the spectral region of interest. Solutions of TR were placed in the following wells: U1, V1: 3 mM, U2, V2: 300 uM, U3, V3: 30 uM, U4, V4: zero (DMSO), W1, X1: 3 uM, W2, X2: 900 nM, W3, X3: 300 nM, W4, X4: zero (DMSO). Assay Steps: Six uL of buffer were dispensed to 1536-well Greiner black plates. Compounds and dye standards (23 nL) were transferred via Kalypsys PinTool. The plates were incubated for 15 min at room temperature, and then read on ViewLux (Perkin-Elmer) High-throughput CCD imager using 547 nm and 618 nm excitation and emission filter set. Keywords: NIH Roadmap, MLSCN, MLI, MLSMR, qHTS, NCGC, Texas Red, Fluorescent Profiling.

Max dye-equivalent concentration, inactive:
COc1ccc2oc(=O)c(C(=O)N3CCN(c4ccccc4F)CC3)cc2c1
CC(C)(C)c1csc(NC2=NS(=O)(=O)c3ccccc32)n1
Cc1nc(NCCN)c(C#N)c2c1COC(C)(C)C2
CCCOC(=O)C1=C(C)NC2=C(C(=O)C(C(=O)OC)C(C)C2)C1c1ccc(N(C)C)cc1 (configuration not stated)
N#Cc1ccccc1-c1ccc2ncnc(NCc3cccnc3)c2c1
COc1ccc(C(C)=O)cc1COC(=O)Cn1cnc2ccccc2c1=O
Cc1nn(-c2ccccc2)c(CC(C)(C)C(=O)O)c1C(=O)O
COc1ccc(-c2nc3cnc(N(C)C)nc3n(Cc3cccs3)c2=O)cc1
Cc1nc2cnc(N3CCN(C)CC3)nc2n(C[C@H]2CCCO2)c1=O
COc1ccc(Cl)cc1NC(=O)c1oc(C)nc1C
O=C(NCC1CCCO1)C(C(=O)c1ccccc1)n1cc(Cl)ccc1=O (configuration not stated)
Cc1ccc(F)cc1NC(=O)c1ccc2c(c1)OCO2
COC(=O)CN(c1nc(C)c(Cl)c(OC)n1)S(=O)(=O)c1ccc(C)cc1
COc1ccc(-c2c3c(=O)n(C)c(=O)n(C)c3cn2NC(C)=O)cc1
COc1ccccc1CNC(=O)CCCNS(=O)(=O)c1cccc2nsnc12
CCc1ccccc1N(CC(=O)N1CCN(c2ccccc2F)CC1)S(C)(=O)=O
O=C(Nc1ccccc1F)c1cc(S(=O)(=O)N2CCCCC2)cs1
CC(C)(C)c1ccc(C(=O)NCCC(=O)NCc2ccco2)cc1
CC(=O)O[C@]1(C(C)=O)CC[C@@H]2[C@@H]3C=C(C)C4=CC(=O)CC[C@@]4(C)[C@H]3CC[C@]21C
O=C(O)CS(=O)c1ccc2c3c(cccc13)C(=O)c1ccccc1-2 (configuration not stated)
COc1ccc(-n2c(=O)c(C)nc3cnc(N4CCOCC4)nc32)cc1
O=C(c1cnccn1)N1CCC[C@@]2(CCN(Cc3ccncc3)C2)C1
CCOc1ccc(CCNC(=O)C2CCN(c3ccc(N4CCOCC4)nn3)CC2)cc1OCC
Cn1c(=O)c(CCc2ccccc2)nc2cnc(Nc3ccccc3)nc21
c1ccc2c(Nc3ccncc3)nc(-c3ccc4c(c3)OCO4)nc2c1
CN(C)/C=C1/Nc2ccccc2C1=O
Cc1cc(N2C(=O)C(=O)/C(=C(/O)c3ccc(Cl)cc3)C2c2cccc(Br)c2)no1 (configuration not stated)
Cc1oc(-c2cccc(Cl)c2)[n+]([O-])c1C
COC(=O)[C@@H]1[C@H]2C[C@H]3c4[nH]c5cc(OC)ccc5c4CCN3C[C@@H]2C[C@@H](OC(=O)c2cc(OC)c(OC)c(OC)c2)[C@@H]1OC
COCCNC(=S)c1ccc(OC)cc1
CN1CCN(c2ncc3nc(-c4ccc(Cl)cc4)c(=O)n(-c4ccccc4)c3n2)CC1
CN(C)CCNC(=O)C(C(=O)c1ccccc1)n1ccccc1=O (configuration not stated)
CN1CCN2c3ccccc3Cc3ccccc3[C@@H]2C1
CC[C@H](c1ccccc1)c1cc(C(C)(C)C)cc(C(C)(C)C)c1O
Cn1c(=O)c(-c2ccccc2)nc2cnc(N3CCNCC3)nc21
CC(C)C1N=C2c3ccccc3N=C(SCC(=O)c3ccc(O)c(O)c3)N2C1=O (configuration not stated)
CC1Cn2c(nnc2-c2cccs2)S1 (configuration not stated)
CCc1cccc(C)c1NC(=O)CSc1nnc(-c2ccco2)n1N
COc1ccc(N2CCN(C(=O)CSc3nnc4ncccn34)CC2)cc1
COCCn1c(=O)c(-c2ccccc2)nc2cnc(N3CCOCC3)nc21
CN(C)c1ncc2nc(-c3ccc(F)cc3)c(=O)n(Cc3ccc(F)cc3)c2n1
COc1ccc(C(=O)n2nc(-c3ccc(C)cc3)nc2N)cc1OC
COc1ccc(OC)c(C(=O)CSc2nnc(-c3cccs3)o2)c1
CS(=O)(=O)Nc1cccc(-c2cncnc2Nc2ccccc2)c1
COC(=O)N1CCC2(CCCN(c3ccncc3)C2)CC1
O=C(NCc1ccco1)c1cnn2c(C(F)(F)F)cc(-c3ccco3)nc12
CC(NCCO)C(=O)C12CC3CC(CC(C3)C1)C2 (configuration not stated)
COCCn1c(=O)c(-c2ccc(OC)cc2)nc2cnc(Oc3cccc(Cl)c3)nc21
Cc1nn2c3ccccc3nc2n(C)c1=O
Cn1c(=S)c2[nH]c(SCCCc3ccccc3)nc2n(C)c1=O
CCOC(=O)C1CCCCN1Cc1ccc(OC)c(OC)c1OC (configuration not stated)
O=C1NC(=O)[C@@](Cc2ccccc2)(c2cccnc2)N1
COCCn1c(=O)c(-c2cccs2)nc2cncnc21
O=C(CN(c1ccc2c(c1)OCCO2)S(=O)(=O)c1ccccc1)Nc1ccc2c(c1)OCO2
COc1ccc(-c2ccnc(SCC(=O)N3CCOCC3)n2)cc1
COC(=O)c1ccccc1NC(=O)CSc1ccccn1
CC(C)[C@H](NC(=O)Nc1ccc(S(N)(=O)=O)cc1)C(=O)O
O=c1c(-c2ccc(F)cc2)nc2cnc(N3CCNCC3)nc2n1Cc1cccs1
c1ccc(-c2oc3ncnc(N4CCOCC4)c3c2-c2ccccc2)cc1
COc1ccc(C(=O)N(CCN2CCOCC2)CC(=O)NC2CCCC2)cc1OC
C=C(C)CSc1nc(N)c2c3c(sc2n1)CCC3
O=C(NCc1ccccn1)c1cc2ccccc2oc1=O
CC(C(=O)N1CCOCC1)N1c2cccc3cccc(c23)S1(=O)=O (configuration not stated)
CCNc1ncc2ncc(=O)n(CCc3ccccc3)c2n1
O=S(=O)(c1ccccc1)N1CCC2(CC1)CN(Cc1nccs1)C2
Cc1nc2cnc(Nc3ccccc3)nc2n(Cc2ccc(F)cc2)c1=O
O=C(COc1ccc2c3c(c(=O)oc2c1)CCC3)NC1CCCCC1
